Screens deposited in PubChem BioAssay by several laboratories.
The list is not random: actives were taken first. Their share in the collection is about 1.5%.
RTF Ca sens act: increases calcium sensitivity of human cardiac regulated thin filaments; IANBD-labeled TnC RTF fluorescence at EC20 calcium; 0% EC20 calcium, 100% full calcium; actives 0.24% (n = 340,000); activation, % at 7.2 µM; P19429+P45379; AID 493008;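 active = activation above the mean over all tested compounds plus 3 SD, cut at about 30% in these data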;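 note: rise in fluorescence read as greater calcium sensitivity of cardiac thin filaments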
IDE cell activ: IDE (human) activation, cell-based. actives 0.073% (n = 340,000). P14735. HEK cells, FAbeta-B cleavage, fluorescence polarization; 0% vehicle, 100% cell-free pure enzyme wells. activation, % at 5.96 µM;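 active = activation above the mean of all tested compounds plus 3 SD, set per screening campaign, cut at about 17% in these data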
IDE inh: inhibits human insulin-degrading enzyme in HEK cells | FAbetaB cleavage, fluorescence polarization | P14735 | inhibition, % at 5.59 µM | actives 0.41% (n = 320,000);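 active = percent inhibition above the average of all tested compounds plus 3 SD, set per screening campaign, cut at about 16% in these data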;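 note: IDE supplied by intact live HEK cells; FP after avidin binding of uncleaved biotin substrate so inhibition keeps polarization high; 0% = DMSO wells and 100% = 60 µM reference IDE inhibitor Ii1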
CRFR2-BP ag: agonists of human CRF-binding protein/CRF-R2 receptor complex; HEK293 CRF-R2/CRF-BP, calcium dye fluorescence (FLIPR); percent of saturating CRF peptide response; activation, % at 13.2 µM; actives 0.46% (n = 350,000); AID 588473;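 active = activation of at least 50%, plus an integration ratio under a set limit after plate pattern correction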;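 note: plate controls were neutral control wells without compound for no effect and CRF at EC100 for full effect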
CRFR2-BP antag: antagonists of CRF-binding protein/CRF-R2 receptor complex | actives 0.59% (n = 350,000) | AID 588475 | HEK293 CRF-R2/CRF-BP, CRF-induced calcium fluorescence | inhibition, % at 11.8 µM;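 active = inhibition of the ligand-induced calcium signal above about 50% at the single tested concentration, limit read from the data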
Cardiac RTF inh: cardiac RTF calcium desensitization | P19429+P45379 | IANBD-labeled cardiac RTF, Ca2+ fluorescence | inhibition, % at 7.15 µM | actives 0.12% (n = 340,000);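 active = inhibition above the mean inhibition of all tested compounds plus 3 SD, cut at about 17% in these data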;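 note: assay run at fixed EC70 calcium of 1.6 mM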
RTF inh confirm: cardiac RTF calcium sensitivity inhibition, confirmation; reconstituted cardiac thin filaments, calcium sensitivity fluorescence; shares compounds with Cardiac RTF inh; actives 8% (n = 360); AID 504635; inhibition, % at 7.15 µM; in the data active = inhibition above about 18%
An asterisk follows results filed as active; / = not tested or not shown.

SMILES	RTF Ca sens act	IDE cell activ	IDE inh	CRFR2-BP ag	CRFR2-BP antag	Cardiac RTF inh	RTF inh confirm
Cc1cccc(NC(=O)CCSc2ccccn2)c1	-0.8	4.5	5.1	0.7	2.8	18.0*	0.0
Oc1ccc(Cl)cc1/C=N/c1nccs1	-0.6	-5.2	0.3	4.2	-3.5	-4.8	/
O=C(Nc1ccccc1)OCCOc1ccc(Br)cc1	0.2	2.1	/	2.4	21.8	-5.7	/
O=C(c1ccc(Cl)cc1)c1cnc2ccccn12	2.7	2.1	1.4	-2.5	-4.9	17.9*	-1.3
O=C(Nc1ccccc1C(=O)N1CCOCC1)c1ccco1	-4.8	4.2	-5.6	-2.5	35.2	-7.5	/
COc1ccc(CCNS(=O)(=O)CCNC(=O)c2ccc(OC)cc2)cc1	-2.4	0.7	-3.1	-0.3	11.3	-4.1	/
O=C(CSc1ccc(-c2nc3ccccc3[nH]2)cn1)Nc1ccc2c(c1)OCCO2	-0.5	0.1	-2.4	-0.5	4.3	20.7*	-2.6
Cc1ccccc1C(=O)N/N=C1/SCC(=O)N1Cc1ccccc1	2.7	2.2	2.4	-0.3	4.5	18.3*	1.5
COCc1nnc(NC(=O)c2ccc(S(=O)(=O)N(CC(C)C)CC(C)C)cc2)o1	-0.1	-0.1	2.9	-6.8	0.3	188.8*	-0.6
Cc1ccc(-n2cc(CN3CCN(C(=O)c4ncn[nH]4)CC3)c(-c3ccc(F)cc3)n2)cc1	-0.8	8.6	-1.7	-0.1	-0.2	2.0	/
O=S(=O)(c1ccc(N=C2NN=C(c3cc(F)ccc3F)CS2)cc1)N1CCOCC1	/	/	/	-0.9	2.9	/	/
S=C(Nc1ccc(Br)cc1)N1CCN(c2ccccn2)CC1	-7.0	-1.2	0.8	-0.3	-2.1	1.0	/
CCSc1cc(N2CCCC2)nc(-c2cccc(C)c2)n1	3.3	2.9	5.0	-1.3	-10.2	18.2*	-0.4
O=C(COC(=O)CCc1c[nH]c2ccccc12)NCCc1ccccc1	-2.0	1.8	1.8	8.3	-41.2	3.0	/
Cc1ccc(Nc2cnn(C34CC5CC(CC(CC(=O)O)(C5)C3)C4)c(=O)c2Cl)cc1	-6.2	-12.6	13.9	-1.9	14.6	3.2	/
O=C(NCCCCc1ccccc1)c1cccc([N+](=O)[O-])c1	0.8	4.2	-1.7	-0.7	40.4	3.1	/
NNC(=O)c1ccc(COc2ccc3c(c2)CCC3)cc1	2.2	4.0	5.5	-3.1	-16.9	17.4*	0.1
O=C(O)c1ccc(-n2cccc2/C=C2/NC(=O)N(c3ccccc3)C2=O)cc1	-7.2	2.9	6.9	0.2	6.8	17.2*	6.6
CN(C(=O)COC(=O)CNC(=O)C12CC3CC(CC(C3)C1)C2)C1CCS(=O)(=O)C1 (stereo unspecified)	3.4	7.2	-0.3	-1.4	-2.2	0.3	/
O=C(Cn1nnc2ccccc2c1=O)Nc1ccc(S(=O)(=O)N2CCOCC2)cc1	1.2	5.6	-5.8	0.6	6.2	17.2*	-1.4
CCC(Oc1ccccc1)C(=O)Nc1nnc(S(=O)(=O)N2CCCCC2)s1 (stereo unspecified)	-1.6	3.0	-3.1	5.4	-6.9	17.6*	-4.0
Cc1ccc(NC(=O)Cn2nnc3ccccc3c2=O)cc1	-1.7	1.4	5.3	-0.9	-1.8	-11.2	/
CCN(CC)c1ccc(/C=C2/C(=O)ON=C2C)cc1	7.5	-23.8	11.7	16.9	-47.1	-33.0	/
Cc1noc(C)c1CSc1ccccc1C(=O)Nc1nccs1	13.0	0.9	2.7	0.0	-6.8	-6.6	/
Cc1ccc(S(=O)(=O)N2CCN(c3ccccc3)CC2)cc1C(N)=O	8.3	0.7	-2.7	-4.8	3.0	0.3	/
COc1cccc(N=Nc2c(N)[nH]n3c(=O)cc(-c4ccccc4)nc23)c1	-4.3	4.8	0.5	-0.7	20.8	-3.4	/
Cc1noc(C)c1CSCC(=O)Nc1cc(S(=O)(=O)N2CCOCC2)ccc1OC(C)C	-2.6	-6.7	-0.6	0.2	-8.6	-4.1	/
Cc1ccc(NC(=O)CCc2nnc3ccc(NCc4ccco4)nn23)nc1	2.5	5.4	-3.0	0.1	2.4	-5.7	/
